Laboratory results from PubChem BioAssay AID686978 (National Center for Advancing Translational Sciences (NCATS), 2013).
About 64,000 (15%) of roughly 420,000 compounds were called active. Inconclusive results (about 27%) are left out. Not all results are given here. Unmarked numbers belong to inactive results. Calls come from the whole dose curve; as a rule, active = well fitted inhibition curve with a large enough effect; inconclusive = small, poorly fitted or top-dose-only effect; inactive = flat fitted curve, though single readings scatter.

Assay: qHTS for Inhibitors of human tyrosyl-DNA phosphodiesterase 1 (TDP1): qHTS in cells in absence of CPT; note: nearly all actives have a fitted effect of over 55% in size
Conditions: DT40 Tdp1-/- hTDP1 cells, no CPT, ATP luminescence, 48 h; activity change, negative = growth inhibition: at 46.2 µM (top of the series)
Summary of the method: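 Luminescent ATP content (CellTiter-Glo) served as the growth readout. Knockout chicken DT40 cells expressing human TDP1 were exposed to compounds without camptothecin for a minimum 48 hr at 37 °C.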
% is set by controls: 0 for no effect and ±100 for the full control effect; potency is the fitted concentration of half-maximal effect.

Row | SMILES | activity change, negative = growth inhibition [%] | Potency
1 | COc1ccc(NC(=O)COC(=O)c2ccc(NS(=O)(=O)/C=C/c3ccccc3)cc2)cc1 | -29.2 | 
2 | CC(=O)c1ccc(NC(=O)c2ccc(-n3cncn3)c([N+](=O)[O-])c2)cc1 | -26.5 | 
3 | COc1ccc2[nH]c3c(c2c1)CCN1C(=O)C(CC(=O)NCc2cccc(C(F)(F)F)c2)C[C@H](C(=O)N2CCOCC2)[C@@]31C (some centres not stated) | -25.2 | 
4 | COc1ccc(-c2csc(NC3OC(=O)c4ccccc43)n2)cc1 (configuration not stated) |  | 6.51 µM (active)
5 | CC1=C(N2CCN(c3ncccn3)CC2)CCC1=O | 9.41 | 
6 | CCOCCCNC(=O)C1(O)c2cc(Br)ccc2NC(=O)N1c1ccc(C)c(C)c1 (configuration not stated) | 10.1 | 
7 | CCc1ccc(OC2(C)CCN(CCOc3ccc(C)cc3)C2)cc1 (configuration not stated) | -28.4 | 
8 | O=S1(=O)CCN(Cc2ccccc2)CC1 | 2.2 | 
9 | CC(=O)N1CCC2(CCCN(Cc3ccc(C#N)cc3)C2)CC1 | 0.656 | 
10 | CCCC(=O)N(CCc1ccccc1)Cc1nc2ccccc2c(=O)[nH]1 | -19 | 
11 | CCOC(=O)C1CCN(C(=O)Cn2cc(C#N)c3ccccc32)CC1 | -11.5 | 
12 | CCOc1ccc(C2c3[nH]c4ccccc4c3CCN2Cc2cn(CC)nc2C)cc1 (configuration not stated) | 11.9 | 
13 | CCn1nnc(NC(=O)c2cc(Cl)c(OC)c(Cl)c2)n1 | -21.1 | 
14 | Cc1c(C(=O)N2CCCC2)oc2c1-c1nn(CC(=O)NCc3ccc(OC(C)C)cc3)cc1CC2 |  | 20.6 µM (active)
15 | CCN1C[C@@H]2[C@@H]3C(=O)N(Cc4ccccc4)C(=O)[C@@H]3[C@](Cc3ccccc3)(C(=O)OC)N2C1=NC1CCCCC1 |  | 16.4 µM (active)
16 | CCCCSCCCNC(=O)C1CCC(CNS(=O)(=O)c2ccc(NC(C)=O)cc2)CC1 (configuration not stated) | 3.72 | 
17 | O=C(c1ccco1)N1CCN(C(=S)Nc2cc(F)cc(F)c2)CC1 | -3.94 | 
18 | CCCCn1c(SCc2ncc(-c3ccccc3)o2)nc2cc(S(N)(=O)=O)ccc21 |  | 9.2 µM (active)
19 | Cc1c(CNCCc2ccccc2)c(C(=O)O)c(C)n1-c1ccccc1 | -6.22 | 
20 | COc1ccc(C2CC(c3ccccc3)Nc3ncnn32)cc1 (configuration not stated) | -9.25 | 
21 | COc1ccc(/C=N/OCC(=O)N(Cc2ccccc2)c2ccccc2C(=O)O)cc1 | -1.1 | 
22 | CC(=O)Nc1ccc(NC(=O)CSc2ncnc3c2cnn3Cc2ccccc2)cc1 | -11.7 | 
23 | CSc1nc(N(C)NC(=O)c2cccc(C)c2)c2ccccc2n1 |  | 0.0146 µM (active)
24 | CCn1cc(C(=O)N[C@@H](C)C(=O)NCCO)c(=O)c2cc3c(cc21)OCO3 | 34.9 | 
25 | CCOC(=O)Cc1csc(SCc2cc(=O)oc3cc(O)ccc23)n1 |  | 13 µM (active)
26 | OCC1(CCOc2ccccc2)CCN(Cc2cn[nH]c2-c2ccccc2)CC1 | 2.32 | 

Row | SMILES | activity change, negative = growth inhibition [%] | Potency
27 | O=C(NCc1ccco1)C(c1ccncc1)N(C(=O)Cn1nnc2ccccc21)c1ccccc1 (configuration not stated) | -4.11 | 
28 | CCOC(=O)C1=C(C)NC(=O)N(C(C)=O)C1c1ccc(Cl)cc1 (configuration not stated) | -29 | 
29 | O=C(Cc1ccccn1)c1ccc(O)cc1O | -10.7 | 
30 | Cc1cccc(N2CCN(C(c3ccccc3)c3nnnn3CC3CCCO3)CC2)c1C (configuration not stated) |  | 11.6 µM (active)
31 | O=C(CCCN=C1NS(=O)(=O)c2ccccc21)OCC(=O)c1ccc(F)c(F)c1 | -2.32 | 
32 | Cc1ccc(C)c(NC(=O)C2CCCN2C(=O)OC(C)(C)C)c1 (configuration not stated) | -7.65 | 
33 | Cc1ccc(C(=O)OCC(=O)NCc2ccc3c(c2)OCO3)s1 | -5.24 | 
34 | CCOC(=O)[C@@H]1[C@H]2COc3ccc(Br)cc3[C@H]2N2C(=O)N(c3ccc(C)cc3)C(=O)[C@@]12C |  | 20.6 µM (active)
35 | COc1ccccc1N1CCN(c2nc(C)cc(=O)[nH]2)CC1 | -10.7 | 
36 | Cc1csc2nc(COC(=O)c3ccc(NC(=O)COc4ccccc4F)cc3)cc(=O)n12 |  | 18.4 µM (active)
37 | CCOC(=O)C1CCN(C(=O)C2(NC(=O)Nc3cccc(F)c3)CCCCC2)CC1 | -24.2 | 
38 | O=C(O)CSCC(=O)Nc1cccc(C(F)(F)F)c1 | 1.22 | 
39 | CCN(C(=O)COC(=O)C1CCN(S(=O)(=O)c2ccc(C)c(C)c2)CC1)C1CCS(=O)(=O)C1 (configuration not stated) | -4.69 | 
40 | Cc1ccccc1NC(=O)CN1C(=O)N/C(=C\c2cccn2-c2cccc(C(=O)O)c2)C1=O | -5.12 | 
41 | Fc1ccc(COc2cccc(-c3n[nH]c(=S)o3)c2)cc1 | 1.3 | 
42 | Cn1c(Nc2ccccc2)cc(=O)n(C)c1=O | 1.8 | 
43 | CCOC(=O)c1c(C)oc2cc(Sc3ccccc3)c(O)c(O)c12 |  | 25.9 µM (active)
44 | Cc1nn(C(C)C(=O)NCCc2ccccc2)c(=O)c2c1sc1ccccc12 (configuration not stated) |  | 16.4 µM (active)
45 | O=c1[nH]n2c(=O)c3c([nH]c2c1N=Nc1ccccc1)CCC3 | -20.5 | 
46 | COCc1[nH]nc2c1C(C1C=CCCC1)C(C#N)=C(N)O2 (configuration not stated) |  | 20.6 µM (active)
47 | COc1ccc2c(c1OC)C(=O)N(c1ncn[nH]1)C2 | -0.222 | 
48 | O=C(O)CC(SCC(=O)Nc1ccc(Br)cc1)C(=O)O (configuration not stated) | -10.5 | 
49 | Cc1sc2c(c1C)c(=O)n(-c1ccccc1)c(=O)n2CC(=O)NCC1CCCO1 (configuration not stated) | -4.2 | 
50 | O=c1c(-c2ccc(F)cc2)nc2cncnc2n1-c1ccccc1 | -7.29 | 
51 | CC1(C(=O)O)CCN1C(=O)/C=C/c1ccccc1 (configuration not stated) | -14.2 | 
52 | Cn1c(=O)c2c(nc(Oc3ccc(C#N)cc3)n2Cc2ccc(Cl)cc2Cl)n(C)c1=O | 1.97 | 
